Source: PubChem
APE1 inh-1 – inhibitors of human APE1 endonuclease | P27695 | recombinant APE1, TAMRA/BHQ-2 abasic DNA cleavage fluorescence | Potency, µM (top dose mostly 65.8 µM), for the others: at the highest dose activity change, negative = inhibition, most hits filed as inhibitors | 350,000 compounds, 0.35% hits;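 further: potency means the concentration at half of the fitted maximal effect; plate controls were vehicle for no effect and reference inhibitor for full effect; nearly all actives have a fitted effect of over 55% in size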
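Readout is kinetic fluorescence (ex 525, em 598 nm) from cleavage of 50 nM TAMRA/BHQ-2 THF abasic duplex by 0.75 nM APE1, compound added 15 min beforehand at RT.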
TDP1 inh – TDP1 (human) enzyme inhibition. Q9NUW8. recombinant TDP1, AlphaScreen DNA substrate cleavage. Potency, µM (doses to about 130 µM), for inactives: at the highest dose activity change, negative = inhibition, most hits filed as inhibitors. 350,000 compounds, 0.28% hits; further: potency means the concentration at half of the fitted maximal effect; on the % scale 0 is the no-effect control and ±100 the full control effect; nearly all actives have a fitted effect of over 40% in size
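Recombinant human Tdp1 (E. coli-expressed, 1 nM final) preincubated with compounds 15 min at room temperature, then 5'-biotin/3'-phosphotyrosine-FITC DNA substrate (15 nM final) added for 5 min. AlphaScreen beads (10 ug/ml final) added 10 min; cleavage lowers signal.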
GCN5L2 inh-1 – inhibitors of human GCN5L2 histone acetyltransferase. Q92830. GCN5L2 HAT assay, ThioGlo1 CoA-SH fluorescence. Potency, µM (highest dose often 58.9 µM), for inactives: top-dose activity change, negative = inhibition, hits mostly inhibitors. 390,000 compounds, 0.21% hits. AID 504327; further: potency means the concentration at half of the fitted maximal effect; on the % scale 0 is the no-effect control and ±100 the full control effect
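Fluorescence readout, Ex340nm/Em540nm: ThioGlo1 (50uM final) reacts with free CoA thiol released as 20nM GCN5L2 acetylates H3(1-25) peptide (75uM) using acetyl-CoA (70uM). Compound and enzyme sat 15 min beforehand; 20 min room-temperature reaction.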
Lamin A splicing – changes lamin A minigene splicing in HeLa cells; HeLa LMNA splicing GFP/RFP minigene ratio, 48 h; Potency, µM (doses to about 46.1 µM), for inactives: at the highest dose ratio change, negative = inhibition, actives largely listed as inhibitors; 200,000 compounds, 0.01% hits; AID 1487; active means well fitted inhibition curve with a large enough effect in the signal ratio, with a control signal flat, not every such curve was filed as active; inconclusive means small, poorly fitted or top-dose-only effect, or effect the other way, or a change in a side signal; the % refers to the signal ratio; further: potency means the concentration at half of the fitted maximal effect; on the % scale 0 is the no-effect control and ±100 the full control effect
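S3 HeLa stable clones carrying a lamin A-EGFP splicing minigene plus DsRed2 were seeded at 600 cells/well in Opti-MEM with 2% FBS, pin-dosed and incubated 48 h at 37°C. Acumen cytometry (488 nm) gave the GFP/RFP total-intensity ratio.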
BLM inh-1 – Bloom syndrome helicase (human) inhibition. P54132. recombinant BLM DNA unwinding, fluorescence dequenching. Potency, µM (titrated, usually from 56.1 µM), without a hit: at the highest dose activity change, negative = inhibition, hits mostly inhibitors. 350,000 compounds, 0.2% hits;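 further: potency means the concentration at half of the fitted maximal effect; plate controls were vehicle for no effect and no enzyme for full effect; nearly all actives have a fitted effect of over 35% in size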
RECQ1 inh-1 – RECQ1 (human) helicase inhibition | P46063 | RECQ1 DNA unwinding, red fluorescence kinetic read | Potency, µM (top dose mostly 57.3 µM), for the others: at the highest dose activity, negative = inhibition, most hits filed as inhibitors | 240,000 compounds, 0.54% hits;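 further: potency means the concentration at half of the fitted maximal effect; plate controls were vehicle for no effect and no enzyme for full effect; nearly all actives have a fitted effect of over 30% in size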
Target sequence (P46063 whole entry, looked up): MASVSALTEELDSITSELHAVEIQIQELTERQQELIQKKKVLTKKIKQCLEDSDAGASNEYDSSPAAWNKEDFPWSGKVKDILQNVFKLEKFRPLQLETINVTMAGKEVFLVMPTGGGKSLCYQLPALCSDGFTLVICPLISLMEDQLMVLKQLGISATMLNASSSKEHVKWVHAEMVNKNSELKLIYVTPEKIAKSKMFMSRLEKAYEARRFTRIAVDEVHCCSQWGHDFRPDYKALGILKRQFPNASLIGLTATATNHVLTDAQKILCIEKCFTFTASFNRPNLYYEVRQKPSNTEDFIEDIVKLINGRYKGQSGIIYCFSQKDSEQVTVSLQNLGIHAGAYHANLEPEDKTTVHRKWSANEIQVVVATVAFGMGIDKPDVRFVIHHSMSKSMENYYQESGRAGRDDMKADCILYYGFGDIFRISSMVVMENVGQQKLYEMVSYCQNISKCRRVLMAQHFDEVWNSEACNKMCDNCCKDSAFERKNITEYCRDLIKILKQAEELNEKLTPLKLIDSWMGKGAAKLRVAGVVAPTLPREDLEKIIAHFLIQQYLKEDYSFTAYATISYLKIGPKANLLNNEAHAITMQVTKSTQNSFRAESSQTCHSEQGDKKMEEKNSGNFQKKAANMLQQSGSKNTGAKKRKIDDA
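50 nM RECQ1T1 preincubated 15 min with compound in Tris pH 8.0 buffer with MgCl2, DTT, Tween-20 and 2.5 ug/ml poly(dI-dC); started with 200 nM TAMRA/BHQ-2 forked duplex and 2 mM ATP. Unwinding read as fluorescence (525/598 nm), two reads 2 h apart.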
APE1 dye cs – displaces fluorescent dye from DNA, flagging APE1 artifacts. shares compounds with APE1 inh-1. DNA fluorescent dye displacement counterscreen, fluorescence. Potency, µM (titrated, usually from 28.5 µM), without a hit: at the top dose activity change, negative = inhibition, hits mostly inhibitors. 480 compounds, 7% hits. AID 2564;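 further: loss of thiazole orange fluorescence as the dye is displaced from duplex DNA; potency means the concentration at half of the fitted maximal effect; 0% = ThO with dsDNA and no compound and -100% = ThO without dsDNA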
EndoIV counter – Endo IV (E. coli) inhibition counter-screen. shares compounds with APE1 inh-1. E. coli Endo IV, fluorogenic AP-site DNA cleavage. Potency, µM (titrated, usually from 27.1 µM), for the others: at the highest dose activity change, negative = inhibition, hits mostly inhibitors. 560 compounds, 4% hits. AID 2565;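 further: potency means the concentration at half of the fitted maximal effect; plate controls were uninhibited enzyme wells for no effect and no enzyme buffer wells for full effect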
APE1 inh-2 – APE1 (human) endonuclease inhibition, confirmation | AID 2572 | shares compounds with APE1 inh-1 | purified APE1, fluorogenic abasic-site DNA cleavage | 750 compounds, 44% hits | Potency, µM (top dose mostly 57.1 µM), without a hit: at the top dose activity change, negative = inhibition, actives largely listed as inhibitors; further: potency means the concentration at half of the fitted maximal effect; on the % scale 0 is the no-effect control and ±100 the full control effect; nearly all actives have a fitted effect of over 30% in size
APE1 FP inh – displaces DNA from human APE1 in FP assay; shares compounds with APE1 inh-1; Potency, µM (series often up to 28.5 µM), for the others: top-dose activity, negative = inhibition, hits mostly inhibitors; 480 compounds, 7% hits; APE1 binding to TAMRA-labelled double-stranded DNA, fluorescence polarization displacement; further: potency means the concentration at half of the fitted maximal effect; on the % scale 0 is the no-effect control and ±100 the full control effect
BLM inh-2 – confirmation of inhibitors of human Bloom syndrome helicase BLM; shares compounds with BLM inh-1; BLM DNA unwinding, fluorescence quenching, biochemical; Potency, µM, inactives show max response, negative = inhibition, most hits filed as inhibitors; 220 compounds, 40% hits; AID 2585;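 further: strand separation dequenches TAMRA so unwinding raises red fluorescence; potency means the concentration at half of the fitted maximal effect; series mostly up to about 69 µM; on the % scale 0 is the no-effect control and ±100 the full control effect; nearly all actives have a fitted effect of over 45% in size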
RECQ1 conf – confirmation of human RECQ1 helicase inhibitors | AID 2708 | Potency, µM (titrated, usually from 229 µM), inactives show top-dose activity change, negative = inhibition, hits mostly inhibitors | RECQ1 helicase DNA unwinding, fluorescence | shares compounds with RECQ1 inh-1 | 610 compounds, 28% hits; further: potency means the concentration at half of the fitted maximal effect; on the % scale 0 is the no-effect control and ±100 the full control effect; nearly all actives have a fitted effect of over 45% in size
ADP FP counter – counter-screen for RECQ1 inhibitors: ADP displacement; 530 compounds, 27% hits; ADP fluorescence polarization displacement counterscreen; shares compounds with RECQ1 inh-1; Potency, µM (highest dose often 228 µM), for the others: at the highest dose activity change, negative = inhibition, hits mostly inhibitors; further: potency means the concentration at half of the fitted maximal effect; on the % scale 0 is the no-effect control and ±100 the full control effect; nearly all actives have a fitted effect of over 45% in size
RECQ1 inh-2 – confirmation of human RECQ1 helicase inhibitors; 1,100 compounds, 15% hits; Potency, µM (highest dose often 119 µM), for inactives: at the highest dose activity, negative = inhibition, usual class: inhibitors; shares compounds with RECQ1 inh-1; recombinant RECQ1 DNA unwinding, red fluorescence; further: potency means the concentration at half of the fitted maximal effect; on the % scale 0 is the no-effect control and ±100 the full control effect; nearly all actives have a fitted effect of over 50% in size
GCN5L2 inh-2 – human KAT2A HAT inhibition, hit confirmation | shares compounds with GCN5L2 inh-1 | GCN5L2 HAT, ThioGlo1 CoA fluorescence, 20 min | Potency, µM, hits mostly inhibitors | 140 compounds, 70% hits | AID 588347
* marks the source's active call; other numbers are inactive results; i = inactive; ? = inconclusive; . = no result shown; [ ] = dose if it differs, or a comment. Hits are enriched below; roughly 0.9% of the tested compounds scored in any of these assays. Unless noted, the call rests on the fitted dose curve; in most records, active means well fitted curve in the direction sought with a large enough effect; inconclusive means small, poorly fitted or top-dose-only effect, or another doubt; inactive means no such curve, though single readings can be large; an effect the other way counts as inactive or inconclusive.

SMILES | APE1 inh-1 | TDP1 inh | GCN5L2 inh-1 | Lamin A splicing | BLM inh-1 | RECQ1 inh-1 | APE1 inh-2 | others
COc1cccc(C2c3c(ncn(-c4ccccn4)c3=N)Oc3ccc4ccccc4c32)c1 (configuration not stated) | . | 0% | . | . | . | . | .
O=c1cc(O)cc(/C=C/c2ccc(O)c(O)c2)o1 | 0.71µM* | . | -25% | ? | . | 0.79µM* | -18% | EndoIV counter=3%[57.1 µM];RECQ1 conf=11%;ADP FP counter=?
COc1ccc(N2Cc3cccc(C(=O)N4CCN(C(=O)c5ccco5)CC4)c3C2=O)cc1 | 11µM* | 11µM* | ? | -3% | 18µM* | 10µM* | 28µM* | BLM inh-2=23µM*;RECQ1 conf=40µM*;ADP FP counter=?;RECQ1 inh-2=16µM*
O=C1CC(=O)N(Cc2ccco2)C(=O)N1 | 10µM* | 10µM* | -17% | -4% | 63% | ? | 5.6µM* | APE1 dye cs=4%;EndoIV counter=21%;APE1 FP inh=-8%;RECQ1 inh-2=?
COc1cccc(Nc2n[nH]c(=S)s2)c1 | 1% | 11% | 4% | -15% | -1% | -1% | .
COC(=O)c1ccc(COc2ccc(/C=C(\C#N)c3nc4ccccc4[nH]3)cc2OC)o1 | -6% | . | -29% | -9%[0.0737 µM] | 14µM* | ? | . | BLM inh-2=?;RECQ1 inh-2=79µM*
Cc1ccc(N2C(=O)/C(=C\c3ccco3)SC2=S)cc1 | -4% | -4% | ? | ? | -25% | -6% | .
Cc1sc(-n2cccc2)c(C(=O)O)c1C | -4% | -12% | -9% | 7% | -11% | ? | . | RECQ1 inh-2=?
CSc1nc(NCCOCCO)c2sc3nc(-c4ccco4)c4c(c3c2n1)CCC4 | 32µM* | 35µM* | ? | 6% | 25µM* | 25µM* | 13µM* | APE1 dye cs=13µM*;EndoIV counter=-10%;APE1 FP inh=-7%;BLM inh-2=?;RECQ1 inh-2=?
Cc1ccc(NC(=O)CN2C(=O)S/C(=C/c3ccc(-c4cc(C(=O)O)ccc4C)o3)C2=O)cc1C | ? | . | -21% | -2% | ? | 14µM* | 7.1µM* | APE1 dye cs=149%;EndoIV counter=-4%;APE1 FP inh=10µM*;RECQ1 conf=22µM*;ADP FP counter=?;RECQ1 inh-2=?
CN(CC(=O)Nc1ccc(F)cc1)C(=O)c1cc(-c2ccco2)nc2ccccc12 | -33% | . | -28% | . | . | . | .
N#Cc1cccc(-c2csc(N3CCC(C(N)=O)CC3)n2)c1 | -10% | . | . | . | . | . | .
c1nc(NCCc2cnc[nH]2)c2ccc(-c3ccc4c(c3)OCO4)cc2n1 | . | 7% | . | . | . | . | .
N=C1/C(=C\c2ccc(SCc3ccco3)o2)C(=O)N=C2SC=NN12 | 3.2µM* | ? | ? | 8% | -6% | 8.9µM* | ? | APE1 dye cs=15%;EndoIV counter=10%;APE1 FP inh=4%;RECQ1 inh-2=?
Cc1cccc(NC(=O)CSc2nnc(-c3ccco3)c(-c3ccco3)n2)c1C | ? | ? | ? | 0%[0.0737 µM] | 18µM* | 18µM* | ? | APE1 dye cs=?;EndoIV counter=29%;APE1 FP inh=1%;RECQ1 inh-2=-13%
Cc1[nH][nH]c(=O)c1C(c1ccc(-c2ccc(F)cc2)o1)c1c(C)[nH][nH]c1=O | -8% | 10% | -4% | ? | -22% | 7% | .
O=C1CCCC2=C1C(c1ccc(O)c(O)c1)Nc1ccc3ncccc3c12 (configuration not stated) | 14µM* | . | -1% | ? | ? | ? | ? | APE1 dye cs=?;EndoIV counter=17%;APE1 FP inh=-2%;RECQ1 inh-2=?
O=C(NCc1cccc(Cl)c1)NCc1noc2ccccc12 | . | 0% | -3% | . | 4% | . | .
O=C(O)c1ccc(-n2cccc2/C=C2/NC(=O)N(c3cccc(Cl)c3)C2=O)cc1 | 2.8µM* | 1.6µM* | ? | . | -15% | 22µM* | 13µM* | APE1 dye cs=?;EndoIV counter=15%;APE1 FP inh=11µM*;GCN5L2 inh-2=?
Cc1ccc2c(c1)cc(C)c1nnc(SCC(=O)NCc3ccco3)n12 | 9% | -12% | -4% | 3% | -9% | -19% | .
O=C(CCc1ccccc1)NNC(=O)Nc1ccccc1 | -1% | -3% | 3% | . | -6% | 20% | .
NC(=O)[C@@H]1CC2(CC(c3cccc(NC(=O)[C@H]4CCC(=O)N4)c3)=NO2)CN1C(=O)c1ccc(Cl)cc1 (some centres not stated) | 4% | 1% | -6% | . | 1% | i | .
CCC(C)C(NC(=O)OC(C)(C)C)C(=O)NC1COC2CC(n3ccc(=O)[nH]c3=O)OC12 (configuration not stated) | 2% | 6% | . | . | 3% | i | .
